Test systems include NCI-H23 lung; NCI-H226 lung; NCI-H322M lung; HOP-62 NSCLC; NCI-H460 lung; HOP-92 NSCLC; NCI-H522 lung; A549/ATCC NSCLC; 786-0 renal; COLO 205 colon; DU-145 prostate; K-562 leukemia; MALME-3M melanoma; MDA-MB-231 breast; RXF 393 renal; SF-268 CNS; SF-295 CNS; SF-539 CNS; UACC-257 melanoma; M14 melanoma.
Holding throughout (experiment): NCI-60 one-dose screen, 48 h (100 = growth as untreated, 0 = no growth, -100 = all killed)
Common to all, as to settings: 10 µM unless noted

Compounds without any hit were thinned out: in the full panel of roughly 83,000, 20% have a hit.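 Values shown are percent growth following 48 h exposure of cells in 96-well plates to a single concentration of compound; below 10 was considered active.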 Values without a mark were called inactive. Active and inactive are the calls of the source.

Turning to `CC1=C([Se]CC(OC(=O)[C@@H](CO)NC(=O)OC(C)(C)C)C(=O)NCCCCCC(=O)OCc2ccccc2)C(=O)c2ccccc2C1=O` (stereo not given in full), the growth is -77.8% (active) in the assay with NCI-H23 lung; -85.4% (active) in the assay with NCI-H226 lung; -74% (active) with NCI-H322M lung; -100% (active) with HOP-62 NSCLC; -4.97% (active) in the assay on NCI-H460 lung; -75.3% (active) in the assay with HOP-92 NSCLC. Moreover, the growth in the assay with NCI-H522 lung was -94.6% (active); in the assay on A549/ATCC NSCLC, -24% (active); with 786-0 renal it was -97.3% (active); with COLO 205 colon, 10.2%; with DU-145 prostate, -54.6% (active); in the assay on K-562 leukemia, -4.48% (active). Further, the growth was -68.1% (active) in the assay with MALME-3M melanoma; -54.4% (active) with MDA-MB-231 breast; -99.4% (active) in the assay on RXF 393 renal; -2.71% (active) in the assay with SF-268 CNS; -38.4% (active) in the assay on SF-295 CNS; -92.6% (active) with SF-539 CNS. In addition, the results for the growth in the assay with UACC-257 melanoma and in the assay on M14 melanoma were -94% (active) and -95% (active), respectively.

For the molecule `Nc1c(C(=O)c2ccc(Cl)cc2)sc(Nc2ccccc2)c1-c1nc2ccccc2s1`, the growth is 17% in the assay on NCI-H23 lung; 49.9% in the assay with NCI-H226 lung; 30.5% in the assay on NCI-H322M lung; -7.72% (active) with HOP-62 NSCLC; -0.299% (active) in the assay with NCI-H460 lung; -18.7% (active) with HOP-92 NSCLC. The growth was 7.38% (active) in the assay with NCI-H522 lung; 17.8% with A549/ATCC NSCLC; 8.1% (active) in the assay with 786-0 renal; 51.4% in the assay on COLO 205 colon; 25.5% in the assay on DU-145 prostate; 55.2% in the assay with K-562 leukemia. The growth is 20.7% in the assay with MALME-3M melanoma; 18.8% with MDA-MB-231 breast; 72.8% with RXF 393 renal; 45.5% in the assay with SF-268 CNS; -24.4% (active) in the assay on SF-295 CNS; 43.2% with SF-539 CNS. Moreover, the results for the growth with UACC-257 melanoma and in the assay on M14 melanoma were 58.8% and 30.6%, respectively.

For the molecule `COc1ccc(C(=O)C2OC3=C(C(=O)CC(C)(C)C3)C2c2cccc(Oc3ccccc3)c2)cc1` (stereo not given), the growth in the assay on NCI-H23 lung is 97%; in the assay with NCI-H226 lung, 86.9%; in the assay on NCI-H322M lung, 95.1%; with HOP-62 NSCLC, 97%; in the assay on NCI-H460 lung it was 96.9%; with HOP-92 NSCLC it was 76.4%. For the same molecule, the growth in the assay on NCI-H522 lung was 76.3%; with A549/ATCC NSCLC, 85.7%; in the assay with 786-0 renal, 93%; with COLO 205 colon it was 110%; with DU-145 prostate it was 102%; in the assay with K-562 leukemia, 87.2%. In addition, the growth in the assay on MALME-3M melanoma was 112%; in the assay on MDA-MB-231 breast, 87.5%; in the assay on RXF 393 renal it was 101%; with SF-268 CNS it was 92.5%; with SF-295 CNS, 97.1%; in the assay on SF-539 CNS it was 94.5%. For the same molecule, the values for the growth with UACC-257 melanoma and in the assay on M14 melanoma were 91% and 98.7%, respectively.

In the case of `N/C(=N\c1nc2ccccc2s1)NC(=O)Nc1ccccc1`, the growth in the assay with NCI-H23 lung was 54.7%; in the assay on NCI-H226 lung it was 87.8%; with NCI-H322M lung, 74.3%; in the assay on HOP-62 NSCLC, 30%; in the assay with NCI-H460 lung, 14.4%; in the assay on HOP-92 NSCLC it was 53.2%. The growth was -13.2% (active) in the assay on NCI-H522 lung; 39% in the assay on A549/ATCC NSCLC; 52.3% in the assay with 786-0 renal; 28.3% in the assay on COLO 205 colon; 58.1% in the assay on DU-145 prostate; 10.8% in the assay with K-562 leukemia. Also, the growth is 58.1% in the assay on MALME-3M melanoma; 31.6% with MDA-MB-231 breast; 62.1% in the assay on RXF 393 renal; 57.5% with SF-268 CNS; 39% in the assay on SF-295 CNS; 26.9% with SF-539 CNS. Also, the figures for the growth in the assay on UACC-257 melanoma and with M14 melanoma were 59% and 7.51% (active), respectively.

In the case of `Nc1cc(-c2ccc(Cl)cc2)nn1-c1nc(-c2ccc(Br)cc2)cs1`, the growth is 100% with NCI-H23 lung; 96.3% in the assay with NCI-H226 lung; 93.3% in the assay on NCI-H322M lung; 97.9% with HOP-62 NSCLC; 105% in the assay on NCI-H460 lung; 90% in the assay on HOP-92 NSCLC. Besides, the growth in the assay with NCI-H522 lung is 84.2%; with A549/ATCC NSCLC, 88.1%; in the assay with 786-0 renal, 93.6%; with COLO 205 colon it was 100%; with DU-145 prostate, 108%; in the assay on K-562 leukemia, 105%. Further, the growth with MALME-3M melanoma was 86.7%; in the assay on MDA-MB-231 breast, 97.3%; with RXF 393 renal, 103%; in the assay with SF-268 CNS, 106%; with SF-295 CNS, 96.6%; in the assay on SF-539 CNS, 97.9%. For the same molecule, the values for the growth in the assay with UACC-257 melanoma and in the assay on M14 melanoma were 92.1% and 96.1%, respectively.

For the molecule `COc1ccc(C(=O)/C=C/c2ccc(Cl)cc2)cc1S(N)(=O)=O`, the growth is 87.8% in the assay on NCI-H23 lung; 84.3% with NCI-H226 lung; 29.1% in the assay on NCI-H322M lung; 53.6% with HOP-62 NSCLC; 65.8% in the assay on NCI-H460 lung; -26.6% (active) in the assay with HOP-92 NSCLC. For the same molecule, the growth in the assay with NCI-H522 lung was 56.9%; in the assay with A549/ATCC NSCLC, 54.5%; in the assay with 786-0 renal it was -30.7% (active); in the assay with COLO 205 colon it was 60.6%; in the assay on DU-145 prostate, 90.8%; in the assay with K-562 leukemia, 3.05% (active). Moreover, the growth was 90.1% in the assay with MALME-3M melanoma; 65.8% in the assay on MDA-MB-231 breast; 97.4% in the assay on RXF 393 renal; 91.7% in the assay with SF-268 CNS; 98.3% in the assay with SF-295 CNS; 17.7% in the assay with SF-539 CNS. Also, the growth is 87.1% in the assay with UACC-257 melanoma and -57.3% (active) in the assay with M14 melanoma.

Turning to `COCCn1cc(-c2nc(-c3cc4cccnc4n3C)cs2)c2cc(OC)ccc21`, the growth in the assay on NCI-H23 lung is 32.6%; with NCI-H226 lung it was 46.6%; in the assay with NCI-H322M lung it was 26%; with HOP-62 NSCLC, 47.2%; in the assay with NCI-H460 lung it was 19.2%; in the assay on HOP-92 NSCLC it was 31.4%. Also, the growth is 41.9% in the assay on NCI-H522 lung; 40.6% with A549/ATCC NSCLC; 66.8% with 786-0 renal; 50.4% in the assay with COLO 205 colon; 76.7% in the assay with DU-145 prostate; 9.5% (active) with K-562 leukemia. Moreover, the growth in the assay on MALME-3M melanoma is 108%; in the assay on MDA-MB-231 breast, 27.5%; in the assay with RXF 393 renal it was 78.3%; with SF-268 CNS it was 71.3%; in the assay on SF-295 CNS it was 66.1%; in the assay with SF-539 CNS it was 66.9%. For the same molecule, the values for the growth in the assay on UACC-257 melanoma and with M14 melanoma were 74.3% and 63.7%, respectively.

On to `CC(C)(C)[C@H](OCc1cn([C@H]2C[C@@H](O)[C@@H](CO)O2)c(=O)[nH]c1=O)c1ccc(C#Cc2ccccc2)cc1[N+](=O)[O-]`, for which the growth is 90.2% with NCI-H23 lung; 99.3% in the assay with NCI-H226 lung; 47.6% in the assay on NCI-H322M lung; 86% with HOP-62 NSCLC; 10.1% in the assay on NCI-H460 lung; 58.1% in the assay on HOP-92 NSCLC. The growth with NCI-H522 lung is 45%; in the assay on A549/ATCC NSCLC, 46.5%; in the assay with 786-0 renal, 27.8%; in the assay with COLO 205 colon, 79.1%; in the assay on DU-145 prostate, 86.4%; with K-562 leukemia, 60.5%. Further, the growth in the assay with MALME-3M melanoma was 84%; with MDA-MB-231 breast, 91.7%; with RXF 393 renal, 47.2%; with SF-268 CNS it was 81.5%; in the assay with SF-295 CNS, 82%; in the assay on SF-539 CNS it was 97.1%. In addition, the values for the growth in the assay on UACC-257 melanoma and with M14 melanoma were 83.5% and 45.1%, respectively.

For the origin of these results see PubChem BioAssay (NCI).
